Source: PubChem
Fam108B inh – Fam108B inhibition, counter-screen for RBBP9 inhibitors; recombinant Fam108B, FP-Rh probe fluorescence polarization; inhibition, % at 9.51 µM; 300,000 tested, 0.33% active;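 active means inhibition above the screen mean inhibition plus 3 SD, computed separately per campaign, cut at about 18% in these data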;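 further: inhibitors lower polarization as less probe binds the enzyme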
GSTO1 inh – blocks human GSTO1 in RBBP9 counter-screen | inhibition, % at 5.96 µM | recombinant GSTO1, activity-based probe fluorescence polarization | P78417 | 300,000 tested, 1.1% active;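 active means inhibition above the campaign mean inhibition plus 3 SD, cut at about 35% in these data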;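 further: 0% = GSTO1-1 with DMSO and 100% = wells lacking GSTO1-1 enzyme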
PAD4 inh – PAD4 (human) enzyme inhibition; inhibition, % at 6.36 µM; recombinant PAD4, RCA probe fluorescence polarization; 330,000 tested, 0.41% active; Q9UM07; AID 485272;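 active means percent inhibition above a cutoff equal to the mean of all tested compounds plus 3 SD, cut at about 15% in these data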;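 further: 0% = PAD4 with RCA probe and DMSO and 100% = probe without PAD4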
PME-1 primary – blocks human protein phosphatase methylesterase 1. recombinant PME-1, FP-Rh probe fluorescence polarization. inhibition, % at 5.9 µM. 320,000 tested, 0.53% active. AID 2130;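 active means inhibition above the campaign mean of all compounds plus 3 SD, cut at about 26% in these data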;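 further: competitive labeling of PME-1 active site by serine hydrolase directed probe; 0% = PME-1 with DMSO and 100% = wells lacking PME-1 enzyme; inhibitors block probe labeling so polarization falls and inhibition rises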
Target sequence (Q9Y570 whole entry, looked up): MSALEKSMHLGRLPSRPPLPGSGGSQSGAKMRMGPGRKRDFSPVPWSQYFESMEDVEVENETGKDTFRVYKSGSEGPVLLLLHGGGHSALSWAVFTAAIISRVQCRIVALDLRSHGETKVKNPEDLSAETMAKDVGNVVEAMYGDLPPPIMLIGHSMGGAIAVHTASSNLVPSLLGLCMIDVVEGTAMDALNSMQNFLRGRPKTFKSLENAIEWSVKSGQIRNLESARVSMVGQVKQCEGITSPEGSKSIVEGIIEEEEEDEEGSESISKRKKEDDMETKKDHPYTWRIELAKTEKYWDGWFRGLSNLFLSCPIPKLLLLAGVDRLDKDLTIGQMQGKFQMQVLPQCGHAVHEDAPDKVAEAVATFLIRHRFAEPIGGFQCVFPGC
pPAFAH inh – inhibitors of human plasma PAF acetylhydrolase (pPAFAH). Q13093. recombinant pPAFAH, FP-rhodamine probe fluorescence polarization. inhibition, % at 3.39 µM. 330,000 tested, 1.5% active. AID 463082;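 active means inhibition above the mean inhibition across the screen plus 3 SD, cut at about 25% in these data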;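 further: inhibitors block binding of the rhodamine activity-based probe so polarization drops; 0% = enzyme with DMSO and 100% = wells lacking pPAFAH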
An asterisk follows results filed as active; / = no result given. Shown are actives, neighbours in structure and some others; about 2.3% of the full set was active somewhere.

SMILES | Fam108B inh | GSTO1 inh | PAD4 inh | PME-1 primary | pPAFAH inh
CC(=O)N1CCN(c2nc(-c3ccco3)c3c(c2C#N)CC(C)(C)SC3)CC1 | 0.0 | 5.3 | -2.9 | 4.4 | 16.5
COc1ccc(Cn2c(N)c(C#N)c3nc4ccccc4nc32)cc1 | 2.3 | 38.6* | -16.3 | 0.1 | -13.3
O=C(NCc1cccnc1)/C(=C/c1ccc(-c2cccc(C(F)(F)F)c2)o1)NC(=O)c1ccccc1 | -2.5 | -6.3 | -0.9 | -2.5 | 29.8*
CC1Sc2ccc(C(=O)OCc3ccccc3Cl)cc2NC1=O (centres undefined) | -2.8 | -10.4 | -3.2 | -13.0 | 29.3*
CCN(c1cccc2ccccc12)S(=O)(=O)c1ccc(Cl)nc1 | -1.6 | 3.3 | -1.3 | -1.8 | 4.0
CC(=O)NC(CCS(C)(=O)=O)C(=O)Nc1ccc(Cl)c(Cl)c1 (centres undefined) | 2.0 | 22.6 | -5.0 | -4.7 | 27.3*
CC(=O)n1cc(N(C(=O)CCl)c2ccc([N+](=O)[O-])cc2)c2ccccc21 | 1.8 | 75.4* | 19.5* | 4.7 | 2.2
CCOC(=O)c1c(C)[nH]c(C)c1S(=O)(=O)N(C)CC(=O)Nc1ccc(C)cn1 | 2.0 | -2.2 | -3.3 | 5.7 | 10.9
Cc1ccc(NS(=O)(=O)c2ccc3c(c2)NC(=O)CCS3)c(C)c1 | 1.0 | 13.9 | 5.3 | -2.3 | 30.3*
Cc1noc(C)c1CSCC(=O)Nc1nc2ccc(F)cc2s1 | -2.4 | 1.4 | -5.0 | 3.2 | 1.3
CCc1ccc(-c2cc(C)no2)cc1S(=O)(=O)N1CCN(c2cc(C)ccc2C)CC1 | -4.7 | 1.5 | 3.1 | -2.1 | -4.5
NC(=O)/C(=N\OC(=O)c1ccco1)c1nc(-c2ccc(Br)cc2)cs1 | -5.2 | -29.6 | 0.1 | -50.1 | 32.2*
Cc1c(CCC(=O)O)c(=O)oc2cc(OCc3cccc(F)c3)ccc12 | -5.8 | 7.4 | -1.5 | -5.6 | 8.9
CCCC(=O)NC(c1ccco1)c1cc(Cl)c2cccnc2c1O (centres undefined) | -0.5 | -37.8 | -17.1 | 5.9 | 29.8*
O=C(Cc1ccc(Cl)cc1)Nc1ccc(S(=O)(=O)Nc2cnc3ccccc3n2)cc1 | -4.0 | -23.7 | -2.6 | -1.4 | 30.7*
CCOC(=O)c1c(C)[nH]c(C)c1S(=O)(=O)N(C)CC(=O)Nc1cc(C)ccc1OC | 4.1 | -1.1 | 0.0 | 26.4* | 4.5
Cc1cccc(CS(=O)(=O)Cc2ccc(C(=O)NCCc3ccccc3)o2)c1 | 0.8 | -0.6 | -1.8 | -3.5 | 28.6*
Cc1cc(Br)ccc1N=C1NC(=O)CS1 | -2.4 | 3.9 | 3.2 | 60.3* | 0.8
COc1ccccc1NS(=O)(=O)c1cccc(-n2c(O)c(C=Nc3ccccc3C(=O)O)c3ccccc3c2=O)c1 | 18.1 | -2.2 | -0.5 | 81.8* | 30.2*
CCCCCOC(=O)C1=C(C)NC(=O)NC1c1ccc2c(c1)OCO2 (centres undefined) | 0.2 | -20.8 | 1.1 | -2.4 | 4.8
NC(=O)C1CCN(c2oc(/C=C/c3ccccc3)nc2S(=O)(=O)c2ccccc2)CC1 | 6.2 | -4.0 | -5.1 | 7.2 | 9.9
COc1ccc(C(=O)N2CCc3[nH]nc(-c4ccccc4)c3C2)cc1 | -2.1 | -10.0 | 2.0 | -0.6 | -3.9
Cc1ccccc1CCNC(=O)c1ccc(Cl)c(S(=O)(=O)N2CC(C)OC(C)C2)c1 (centres undefined) | / | / | -6.7 | -2.5 | 3.6
O=C(CCC1CCCCC1)NCCS(=O)(=O)N1CCN(c2ccc(F)cc2)CC1 | 0.7 | -1.0 | -1.8 | 2.9 | 3.1
Cc1cc(C)cc(C(=O)N2CCC3(CC2)NCCc2[nH]cnc23)c1 | -5.2 | -1.3 | 2.0 | 3.2 | -0.6
CC(/C=C/c1ccco1)=N\NC(=O)c1cc(Cl)ccc1O | 4.3 | -5.5 | -0.3 | -3.8 | 31.6*
O=C(CCN1C(=O)/C(=C\C=C\c2ccccc2)SC1=S)Nc1cccc(C(=O)O)c1 | -2.4 | 4.1 | -10.6 | -8.2 | 28.5*
CCCCCCC[C@@H](C/C=C/CCC(=O)N(C)C/C(=C/Cl)C/C(=C\C(=O)N1CC(OC)=CC1=O)OC)OC | / | / | -4.6 | / | 28.1*
Cc1ccccc1NS(=O)(=O)c1c(C(=O)N2CCCCCC2)c(C)n(C)c1C | -2.1 | -5.3 | 1.2 | -5.3 | 0.6
